Hits are enriched below; roughly 21% of the tested compounds scored in any of these assays.
CYP2C19 inh – inhibitors of human CYP2C19; P33261; CYP2C19 Supersomes, luciferin-H EGE luminescence, 30 min; inhibition, % at 5 µM; 96,000 tested, 21% active;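 active = CYP2C19 inhibition above a set limit at 5 µM in the primary screen, cut at about 50% in these data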;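 also: plate controls were negative control wells for no effect and 2.5 mM tranylcypromine positive control for full effect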
CYP2C9 inhib – human CYP2C9 inhibition. inhibition, % at 5 µM. CYP2C9 Supersomes, luciferin-H conversion, luminescence. P11712. 96,000 tested, 20% active. AID 777;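 active = blocking of liver enzyme CYP2C9 beyond about 50% at 5 µM, limit read from the data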
Target sequence (P11712 whole entry, looked up): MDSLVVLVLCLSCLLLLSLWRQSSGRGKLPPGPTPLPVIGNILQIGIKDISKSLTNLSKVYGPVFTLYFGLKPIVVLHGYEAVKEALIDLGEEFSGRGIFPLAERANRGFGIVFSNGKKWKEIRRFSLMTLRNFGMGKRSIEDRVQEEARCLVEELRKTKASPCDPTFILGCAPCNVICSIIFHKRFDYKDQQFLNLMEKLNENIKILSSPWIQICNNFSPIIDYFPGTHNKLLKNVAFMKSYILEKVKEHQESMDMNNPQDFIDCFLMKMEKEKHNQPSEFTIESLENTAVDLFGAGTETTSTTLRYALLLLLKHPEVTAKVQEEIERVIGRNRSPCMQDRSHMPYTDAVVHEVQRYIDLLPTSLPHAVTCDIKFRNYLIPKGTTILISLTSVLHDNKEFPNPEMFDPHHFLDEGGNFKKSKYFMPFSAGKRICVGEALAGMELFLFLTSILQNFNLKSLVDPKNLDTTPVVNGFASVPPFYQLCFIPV
CYP2C19 act – activators of human cytochrome P450 2C19; P33261; recombinant CYP2C19, luciferin-H EGE luminescence; hits give high values; 0 = fully inhibited enzyme, 1 = untreated enzyme; activation factor at 5 µM; 96,000 tested, under 10 active; AID 1025;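 active = activation factor of at least 2 at 5 µM in the primary screen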;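 also: 0 = wells with 2.5 mM tranylcypromine and 1 = vehicle-only wells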
CYP2C9 activ – CYP2C9 (human) activation | P11712 | recombinant CYP2C9, luciferin-H conversion, luminescence; hits give high values; factor 1 = untreated enzyme, 0 = blocked | activation factor at 5 µM | 96,000 tested, 1.4% active | AID 1024;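 active = activation factor of 2 or more for CYP2C9 at a 5 µM dose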;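 also: 0 = sulfaphenazole-blocked wells and 1 = vehicle-only wells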
MRP-1 activ – activates MRP-1 | H69AR cells + doxorubicin, viability rescue, CellTiter-Glo | viability increase, % at 10 µM | 140,000 tested, 0.61% active;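 active = viability gain under doxorubicin at or above a set limit, the compound median plus 3 SD, cut at about 4.7% in these data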;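 also: MRP-1 overexpressing cells given doxorubicin 25 µM after compound pretreatment; 18-22 h compound pretreatment then 72 h with doxorubicin before readout; 0% = doxorubicin-only wells and 100% = vehicle-treated cells without doxorubicin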
MRP reversal – MRP-mediated drug resistance reversal. differential viability (reversal), % at 10 µM. 85,000 tested, 0.04% active. H69AR cells + 2 uM doxorubicin, CellTiter-Glo, 72 h. AID 602;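 active = viability drop by adding the cancer drug above about 55%, with treated viability meeting a 40% cutoff, limit read from the data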;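 also: viability without doxorubicin minus viability with 2 µM doxorubicin for each compound; larger differential means the compound sensitizes cells more to doxorubicin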
Numbers without * were called inactive; nt = no result given.

SMILES	CYP2C19 inh	CYP2C9 inhib	CYP2C19 act	CYP2C9 activ	MRP-1 activ	MRP reversal
Cn1c(Sc2ccc([N+](=O)[O-])cc2C(F)(F)F)nnc1-c1ccccc1	41	-18	0.6	1.2	-2	nt
COc1ccccc1C(=O)N1CCC(C(=O)c2ccc(F)cc2)CC1	44	-71	0.6	1.7	-2	26
CN(C(=O)c1ccncc1)c1nnc(-c2cccnc2)s1	93*	100*	0.1	0	-1	6
CCOC(=O)c1c(N)sc(C(O)(C(F)(F)F)C(F)(F)F)c1-c1ccccc1	90*	99*	0.1	0	-3	-13
CCCOc1ccc(NC(=O)c2c(-c3ccccc3)noc2C)cc1	6	1	0.9	1	0	10
CN(CCCNC(=O)c1cn(C)c2ccc(S(=O)(=O)N(C)C)cc2c1=O)c1ccccc1	23	60*	0.8	0.4	-1	18
CCOC(=O)c1ccc(N2C(=O)C3C(C2=O)C(C(=O)c2ccc(Cl)cc2)N2CCCC32)cc1 (stereo unspecified)	22	16	0.8	0.8	-3	-1
CCc1nnc(NC(=O)CSc2nnc(CSc3nc(C)cc(C)n3)n2C)s1	4	-2	1	1	0	1
Cc1ccc(-c2nc(CSCC(=O)N3CCCC3)c(C)o2)cc1	10	18	0.9	0.8	-2	7
O=C(COC(=O)c1cc(S(=O)(=O)N2CCOCC2)ccc1O)NCCc1ccccc1	49	83*	0.5	0.2	0	5
COC(=O)c1ccc(C)c(NS(=O)(=O)c2ccc(OC)c(OC)c2)c1	82*	58*	0.2	0.4	-1	1
CCCC(C(=O)NCc1ccco1)N(C(=O)CNS(=O)(=O)c1ccccc1)c1ccccc1OC (stereo unspecified)	40	12	0.6	0.9	-2	-11
Cc1cc(Cl)ccc1OCC(=O)NCCC(=O)O	-3	27	1	0.7	0	7
Cc1csc(SCC(=O)Nc2cccc(S(=O)(=O)N3CCCC3)c2)n1	81*	78*	0.2	0.2	-3	-11
O=C(NCc1ccco1)C1CCN(S(=O)(=O)N2CCC3(CC2)OCCO3)CC1	8	84*	0.9	0.2	-3	-5
CCC(C(=O)N1CCc2cc(OC)c(OC)cc2C1)c1ccccc1 (stereo unspecified)	73*	73*	0.3	0.3	-2	-5
Cc1c(Br)cc(C(=O)N2CCCC2)c(C)c1C	92*	-91	0.1	1.9	-1	11
O=C(O)c1cnn(-c2ccccc2)c1-c1ccccc1	8	15	0.9	0.9	-3	-2
COC(=O)CSc1[nH]c(=O)cc(C)c1C#N	-11	2	1.1	1	-2	34
Cc1ccc(Cl)c2c1NC(=O)C2(O)CC(=O)c1ccc(Br)cc1 (stereo unspecified)	61*	4	0.4	1	-1	-9
N#Cc1c(-n2cccc2)cccc1-n1cccc1	62*	-270	0.4	3.7*	2	nt
CCC(C)NC(=O)C(=O)NC1CCCC1 (stereo unspecified)	nt	nt	nt	nt	-1	nt
CCOC(=O)c1ccc(NC(=O)C2CCCO2)cc1 (stereo unspecified)	12	22	0.9	0.8	2	2
COc1ccc(C(=O)NC(C)c2nnc(SCC(=O)Nc3nc(C)cs3)n2C)cc1 (stereo unspecified)	11	12	0.9	0.9	-1	-1
Cc1cccc(NC(c2ccc(O)cc2)c2ccc3ccc(C)nc3c2O)n1 (stereo unspecified)	42	-99	0.6	2*	-5	8
SMILES	CYP2C19 inh	CYP2C9 inhib	CYP2C19 act	CYP2C9 activ	MRP-1 activ	MRP reversal
Cc1ccc2c(CN3CCN(Cc4ccc5c(c4)OCO5)CC3)cc(=O)oc2c1C	14	-7	0.9	1.1	-1	-7
CCC(Sc1nnnn1C)C(=O)Nc1ccc(C(C)=O)cc1 (stereo unspecified)	29	21	0.7	0.8	-1	17
COc1ccc(CCCC(=O)O)c(C)c1	nt	nt	nt	nt	-2	-4
CCc1ccc2c(COC(=O)c3n[nH]c4ccccc34)cc(=O)oc2c1	58*	81*	0.4	0.2	-1	-7
CCOc1ccc(C(=O)c2cc([N+](=O)[O-])ccc2Cl)cc1	34	76*	0.7	0.2	-4	nt
COc1ccccc1N1CCN(C(c2cc3cc(C)ccc3[nH]c2=O)c2nnnn2C2CCCC2)CC1 (stereo unspecified)	24	-18	0.8	1.2	0	-5
Cc1ccc2c(c1)N(CCC(=O)NCCN1CCOCC1)C(=O)CO2	-5	0	1.1	1	1	9
CC/C(O)=C(\C#N)c1nnc2n1CCCCC2	-10	-8	1.1	1.1	-1	18
Cc1ccc2c(c1)N(CCC(=O)NCc1ccccn1)C(=O)CO2	55*	-14	0.4	1.1	0	9
COc1cccc(-c2nnc3n2N=C(c2cc(OC)ccc2OC)CS3)c1	72*	57*	0.3	0.4	-2	nt
O=S(=O)(Cc1ccccc1)N1CCN(Cc2ccc3c(c2)OCO3)CC1	91*	54*	0.1	0.5	-5	4
N#Cc1ccc(CSc2nnc(-c3ccccn3)n2-c2ccccc2)cc1	78*	43	0.2	0.6	-1	-1
Cc1cc(C)n(CC(O)Cn2c3ccccc3c3ccccc32)n1 (stereo unspecified)	82*	61*	0.2	0.4	-2	-17
c1ccc2c(c1)CCN(c1nc3cc4c(cc3s1)OCCO4)C2	11	11	0.9	0.9	-7	nt
Cc1noc(C)c1COc1ccc(C(=O)OCC(=O)NCc2ccccc2Cl)cc1	nt	nt	nt	nt	-4	nt
Cc1sc2nc(C3CC3)nc(SCC(=O)N3CCCc4ccccc43)c2c1C	nt	nt	nt	nt	-2	nt
NC12CC3CC(C1)CC(CO)(C3)O2	11	11	0.9	0.9	-2	-4
COc1ccc(NC(=O)NC23CC4(C)CC(C)(CC(C)(C4)C2)C3)cc1	nt	nt	nt	nt	-2	nt
COc1ccc(NC(=O)c2cncc(Br)c2)c(S(=O)(=O)N2CCOCC2)c1	55*	28	0.4	0.7	-3	3
CCN(CC)S(=O)(=O)c1ccc(N=NC2=C(O)CCCC2=O)cc1	nt	nt	nt	nt	-3	nt
O=C(CCCCCNS(=O)(=O)c1ccc(Br)cc1)NCCN1CCOCC1	-11	2	1.1	1	-2	18
COc1ccccc1N1CCN(C(=O)c2cc(C3CC3)on2)CC1	81*	77*	0.2	0.2	-2	11
CC(NC(=O)Nc1cccc([N+](=O)[O-])c1)(C(F)(F)F)C(F)(F)F	20	20	0.8	0.8	-7	nt
CCOC(=O)C1CCCN(S(=O)(=O)c2cc(OCC(N)=O)c(C)cc2Cl)C1 (stereo unspecified)	91*	-18	0.1	1.2	-1	13
O=C(c1cc(C2CC2)on1)N1CCN(c2ccc(F)cc2)CC1	83*	16	0.2	0.8	-2	nt
CCOC(=O)c1sc(N)nc1C(C)C	52*	30	0.5	0.7	-1	nt
Cc1noc(C)c1CSc1nc2ccccc2[nH]1	37	26	0.6	0.7	-1	-7
